This is an account of results in PMC12864922, “TDP-43 directly inhibits mRNA accumulation in neurites through modulation of mRNA stability”.

Over roughly 9,900 sequences, “r (bound/input frequency ratio)” has its median near 0.7; the highest 2% begin near 6.5. What follows is part of a selection rich in the highest values, with near analogues and random picks from the rest.

The chains are these.
B1: ENSMUSG00000032194.202|Kank2|53:57 (ssRNA)
RNA: GGGAGUUCUACAGUCCGACGAUCGCUUCGAUAUCCGCAUGCUAGACAGGCUGCACCUUUCUCUAACUGGGGUUCCUUUCUGGCCCCAGGAUCUCACACACGUUCGUGGGGGGAUUUUGUUGUUGUUUCUUUGUUUCUUUUCUUCAUAAAGAAGAAAAAGGAAACAACUUCUAGAUGUGCCUUGCGAUAGGGAGGACUUUGUCCUCUCAAGUCUCCCUGUCGUAUCCAGAUCACAGCUGAACCCACUGGGCCUUGGCGCCAAACCUCAGCAGGGCAGCAUUGAGACUCAUGGACUAAAGGAAAGCUCUUGCGGUCGCACUAGUGUGGAAUUCUCGGGUGUCAAGG
B2: ENSMUSG00000022095.275|Fam160b2|1:15;62:66;198:203 (ssRNA)
RNA: GGGAGUUCUACAGUCCGACGAUCGCUUCGAUAUCCGCAUGCUACACACACACACACACAGAGAGAGAGAGAGAGAGAGAGAGCUGUGAGUACACAUGGGUGCUGCACACGGACAGGAGCAGAUCUUGGUGGAGUGGGUCUACACUUGAGAUUUGUACUCGUUUGAGAGGCUGGGCAAUACUCAAUGCACUUUGGCAUUUGCAUGGUGUCUUCACAACAGCACAGCAAUAAACAUUGUGAUACACACGACAUGCUGACUCUCCCCAGUCUGCUUUUCUUUUCCCCAAGCUUUUCUGCCCCUGUACUCUUGCGGUCGCACUAGUGUGGAAUUCUCGGGUGUCAAGG
B3: ENSMUSG00000061578.1474|Ksr2 (ssRNA)
RNA: GGGAGUUCUACAGUCCGACGAUCGCUUCGAUAUCCGCAUGCUAAAUAAAUGGAUGGAUGGAUGGAUUGAUUUGUGAAUGAAUGGAUGAAUGGAUGGGUAGGUGGGUGGAUGCAUAGGCAAGUAGAUGAAUGAAUAUGUGGGUAGAAGGGUGAGUGGGUGGAUGAAUGGAUGGAUAGGUUGGUAGGUUAAUGUAUUCGUGGAUGGGUGAAUGGAUGGAUGGAUAGAUAGAUGGGAAGGUGGAUGGACAGAUGGAUGGAUGGAUAGAUAGAUGGACAGGUGGUUGGUGGAUAAAUGAGUGAAUGACUCUUGCGGUCGCACUAGUGUGGAAUUCUCGGGUGUCAAGG
B4: ENSMUSG00000061578.1471|Ksr2|12:16 (ssRNA)
RNA: GGGAGUUCUACAGUCCGACGAUCGCUUCGAUAUCCGCAUGCUAUGGAUGGAUAGCAUACUGAAUAAAUGGAUGGAUGGAUGGAUUGAUUUGUGAAUGAAUGGAUGAAUGGAUGGGUAGGUGGGUGGAUGCAUAGGCAAGUAGAUGAAUGAAUAUGUGGGUAGAAGGGUGAGUGGGUGGAUGAAUGGAUGGAUAGGUUGGUAGGUUAAUGUAUUCGUGGAUGGGUGAAUGGAUGGAUGGAUAGAUAGAUGGGAAGGUGGAUGGACAGAUGGAUGGAUGGAUAGAUAGAUGGACAGGUGGUUGGUCUCUUGCGGUCGCACUAGUGUGGAAUUCUCGGGUGUCAAGG
B5: ENSMUSG00000058297.476|Spock2 (ssRNA)
RNA: GGGAGUUCUACAGUCCGACGAUCGCUUCGAUAUCCGCAUGCUAGCUGUGUUGGAAAGAGUUCAACCAAAUUACGGCAGCACCACAUCUUGCCGAGCCCUGGAGCUGCCCUACUAAGAGCCUCCUUAGCCCUGGGUGCUGGGAAGGAUGGUGUACGUUGGGGAAGUUUGAGGUUGGAGAGAGUAAAUGUGCCUUGAGAGACCACUCAGAGGUCCCAGGAGGAACGGGGGCGGGGCUUAGCCUGGGAGUUCUGGCAGGAGGCAAAGUUGGUGAGAGUCCUGGGACAUCUUACCCCCAGUGUUCCACUCUUGCGGUCGCACUAGUGUGGAAUUCUCGGGUGUCAAGG
B6: ENSMUSG00000090935.506|Synj2bp|218:224 (ssRNA)
RNA: GGGAGUUCUACAGUCCGACGAUCGCUUCGAUAUCCGCAUGCUAAAGCUCCAUAGAAGGCAAGACGCAUUCCACAUCUUGUCUUGACCAGCAGCACUCUGGAGGCCCAGUGUCUGCUACCCUUCUUGUAUCUGAUGGCAUGGGUAACAGCUCUGCCAUGGGCCUGCUUACUUCUAGUAUUCACCUCAGGGCUUGGAAAUUGGUUUUGAAAGGCUUUUAGACAUAGAAAGUAAAACUAAUGGCAAGGAGGAUAAAACACUGUACACACAUGUAUUGUUGAUCUAAAUAAAAAAUAUCAUUGGUAGCUCUUGCGGUCGCACUAGUGUGGAAUUCUCGGGUGUCAAGG
B7: ENSMUSG00000032194.149|Kank2 (ssRNA)
RNA: GGGAGUUCUACAGUCCGACGAUCGCUUCGAUAUCCGCAUGCUAGCAGAGGAGACUACUUCUAGAAAUACUUUCAGACCUACAGACAAAAAAGAAAAAAGGCCAUUCCGGAGUGACUCCCAGCAUCACAGCCCAGAACCUCCUCCUCAAAGGAGAGUAAACAGAGACUGUGAUACUGACCAAGUACAGGCGCUCGCUAUGAAGCCCAUAUGUUCCUGAUUAAGAGCUGGCUGGCCUCAGAGCACUCCCAGAACUAGCUUAAAGUGACAGGCUUUGCUGAAAUCCAAAGGGACAAAAGAGUAGUUCUCUUGCGGUCGCACUAGUGUGGAAUUCUCGGGUGUCAAGG
B8: ENSMUSG00000022095.204|Fam160b2 (ssRNA)
RNA: GGGAGUUCUACAGUCCGACGAUCGCUUCGAUAUCCGCAUGCUAUUGCCAGGAGGUGACAUGAAAGAGGAGGAAACUCCAUGACCUCUACAUCCCCCGCAGUCCUCCCAGCGGGGGAGGACUUCUCUGCUGCUCCGAAGAACAUCAUGCACUCCUGUGUGUGUGUGUGAGUGUGUGUGUGUGUGUGUGUGUGUGUGUGUGUGUAUGUGUGUGUAUAUGUGUGUGUGUGUGUGUAUGUGUGUGUGUGUGUGUGAGUGAGUGUGUGUGUGUGUGUGUGUGUGUGAGUGUGUGUGUAUAUGUGUGUGCUCUUGCGGUCGCACUAGUGUGGAAUUCUCGGGUGUCAAGG
B9: ENSMUSG00000022095.205|Fam160b2 (ssRNA)
RNA: GGGAGUUCUACAGUCCGACGAUCGCUUCGAUAUCCGCAUGCUAGGAGGUGACAUGAAAGAGGAGGAAACUCCAUGACCUCUACAUCCCCCGCAGUCCUCCCAGCGGGGGAGGACUUCUCUGCUGCUCCGAAGAACAUCAUGCACUCCUGUGUGUGUGUGUGAGUGUGUGUGUGUGUGUGUGUGUGUGUGUGUGUGUAUGUGUGUGUAUAUGUGUGUGUGUGUGUGUAUGUGUGUGUGUGUGUGUGAGUGAGUGUGUGUGUGUGUGUGUGUGUGUGAGUGUGUGUGUAUAUGUGUGUGUGUGUGCUCUUGCGGUCGCACUAGUGUGGAAUUCUCGGGUGUCAAGG
B10: ENSMUSG00000022095.203|Fam160b2 (ssRNA)
RNA: GGGAGUUCUACAGUCCGACGAUCGCUUCGAUAUCCGCAUGCUACACAGGUUGCCAGGAGGUGACAUGAAAGAGGAGGAAACUCCAUGACCUCUACAUCCCCCGCAGUCCUCCCAGCGGGGGAGGACUUCUCUGCUGCUCCGAAGAACAUCAUGCACUCCUGUGUGUGUGUGUGAGUGUGUGUGUGUGUGUGUGUGUGUGUGUGUGUGUAUGUGUGUGUAUAUGUGUGUGUGUGUGUGUAUGUGUGUGUGUGUGUGUGAGUGAGUGUGUGUGUGUGUGUGUGUGUGUGAGUGUGUGUGUAUAUGCUCUUGCGGUCGCACUAGUGUGGAAUUCUCGGGUGUCAAGG
B11: ENSMUSG00000022095.206|Fam160b2 (ssRNA)
RNA: GGGAGUUCUACAGUCCGACGAUCGCUUCGAUAUCCGCAUGCUAGACAUGAAAGAGGAGGAAACUCCAUGACCUCUACAUCCCCCGCAGUCCUCCCAGCGGGGGAGGACUUCUCUGCUGCUCCGAAGAACAUCAUGCACUCCUGUGUGUGUGUGUGAGUGUGUGUGUGUGUGUGUGUGUGUGUGUGUGUGUAUGUGUGUGUAUAUGUGUGUGUGUGUGUGUAUGUGUGUGUGUGUGUGUGAGUGAGUGUGUGUGUGUGUGUGUGUGUGUGAGUGUGUGUGUAUAUGUGUGUGUGUGUGUGAGAGCUCUUGCGGUCGCACUAGUGUGGAAUUCUCGGGUGUCAAGG

The target in this test is TDP-43 (Homo sapiens, UniProt Q13148 1-414). The test is described as follows: RNA Bind-n-Seq with designed 260-mer pool; 25 mM Tris-HCl, 150 mM KCl, 3 mM MgCl2, BSA (printed 500 mg/mL), 20 units/mL SUPERase IN; pH not stated; 500 nM RNA pool, 1 h, 4 C; TDP-43 5, 50, 500 nM; high values mean tight binding. Conditions: protein: recombinant; tags: SBP (GST cleaved off with PreScission; pGEX-GST-SBP). An outline of the steps: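 Streptavidin beads captured recombinant SBP-tagged TDP-43 at 5, 50 or 500 nM, and the beads were incubated for 1 h at 4 °C with 500 nM of an in vitro-transcribed pool of 260-nt 3′ UTR oligos in 25 mM Tris-HCl, 150 mM KCl, 3 mM MgCl2, BSA and SUPERase IN. After washing, bound RNA was eluted with biotin, reverse transcribed, PCR-amplified and sequenced. Binding is reported as R, the mapped-read-normalized abundance of each oligo in the bound sample divided by its abundance in the input. Two independent protein batches served as duplicates.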
Chain of TDP-43 (Q13148 whole entry): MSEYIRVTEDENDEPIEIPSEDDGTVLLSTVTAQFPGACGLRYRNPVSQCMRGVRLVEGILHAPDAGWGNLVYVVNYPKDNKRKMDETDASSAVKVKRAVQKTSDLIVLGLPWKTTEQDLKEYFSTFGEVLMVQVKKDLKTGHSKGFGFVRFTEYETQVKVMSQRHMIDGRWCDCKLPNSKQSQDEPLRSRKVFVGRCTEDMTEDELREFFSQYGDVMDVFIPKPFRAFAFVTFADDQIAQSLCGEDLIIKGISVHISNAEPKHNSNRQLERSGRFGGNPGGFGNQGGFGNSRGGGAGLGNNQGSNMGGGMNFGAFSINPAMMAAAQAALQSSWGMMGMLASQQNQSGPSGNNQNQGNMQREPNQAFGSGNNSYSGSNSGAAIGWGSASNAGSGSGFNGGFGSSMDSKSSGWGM
Take B1: the binding signal is 0.269 R (bound/input frequency ratio).

Consider B2, for which the binding signal is 2.5 R (bound/input frequency ratio).

In the case of B3, the binding signal was 3.43 R (bound/input frequency ratio).

Regarding B4, the binding signal was 8.75 R (bound/input frequency ratio).

With B5, the binding signal was 3.44 R (bound/input frequency ratio).

In the case of B6, the binding signal is 0.236 R (bound/input frequency ratio).

For the molecule B7, the binding signal was 0.573 R (bound/input frequency ratio).

B8: the binding signal was 7.95 R (bound/input frequency ratio).

As to B9, the binding signal was 7.87 R (bound/input frequency ratio).

Consider B10, for which the binding signal was 8.18 R (bound/input frequency ratio).

As to B11, the binding signal was 3.86 R (bound/input frequency ratio).
